In the library only some 7.4% were active in any assay of this set; here they are far more common.
FXIa inh mix – FXIa protease inhibitors in compound pools, primary screen, biochemical, 10-compound mixtures | Coagulation factor XI (Homo sapiens), P03951 | purified FXIa, fluorogenic substrate, pooled mixtures | inhibition, % at 5 µM | 62,000 compounds, 0.19% hits;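 note: each value is inhibition by a whole ten-compound pool holding the compound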
D1 allo mod – D1 CRE-luciferase signal change, two-sided – cell-based, HEK293 D1, dopamine EC30, D1 allosteric modulator project, primary screen | dopamine EC30 potentiation; actives deviate in either direction | D(1A) dopamine receptor (Homo sapiens), P21728 | 58,000 compounds, 5.9% hits | B-score at 10 µM;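 active = luminescence count or its row- and column-corrected plate score outside the 99.7% band of the plate's sample wells, on either side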
DAT uptake mod – changed hDAT dopamine uptake under cocaine IC80, either direction, primary screen, cocaine antagonist project, cell-based, LLC-PK1 hDAT, [14C]-dopamine uptake, MLSMR; Sodium-dependent dopamine transporter (Homo sapiens), Q01959; LLC-PK1 hDAT cells, [14C]-dopamine uptake with cocaine IC80; actives deviate in either direction; B-score at 10 µM; 110,000 compounds, 1.3% hits;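 active = Z score or B-score, a plate-position-corrected score, falls beyond the plate's 99.7% confidence bounds, in either direction; inactive = both scores lie inside the 99.7% bounds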
Target sequence (Q01959 whole entry, looked up): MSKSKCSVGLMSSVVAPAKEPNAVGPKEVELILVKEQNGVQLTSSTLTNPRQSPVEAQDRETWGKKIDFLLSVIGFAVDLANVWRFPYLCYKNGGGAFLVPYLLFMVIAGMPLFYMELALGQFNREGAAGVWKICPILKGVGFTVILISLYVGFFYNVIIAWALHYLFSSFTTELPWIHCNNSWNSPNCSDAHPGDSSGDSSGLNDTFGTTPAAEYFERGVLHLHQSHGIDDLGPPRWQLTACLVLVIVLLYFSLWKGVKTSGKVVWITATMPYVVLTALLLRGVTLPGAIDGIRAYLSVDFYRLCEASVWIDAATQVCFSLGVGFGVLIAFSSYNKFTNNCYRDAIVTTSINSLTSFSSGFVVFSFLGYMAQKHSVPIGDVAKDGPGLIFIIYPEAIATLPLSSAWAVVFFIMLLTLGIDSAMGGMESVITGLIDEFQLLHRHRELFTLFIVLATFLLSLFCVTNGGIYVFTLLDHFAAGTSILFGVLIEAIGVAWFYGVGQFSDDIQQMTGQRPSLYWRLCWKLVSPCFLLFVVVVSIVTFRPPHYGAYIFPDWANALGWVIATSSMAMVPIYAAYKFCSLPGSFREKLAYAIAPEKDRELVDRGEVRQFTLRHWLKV
M1 agonist – M1 muscarinic receptor agonists, primary screen, CHO-M1 cells, Fluo-4 calcium, agonist mode | Muscarinic acetylcholine receptor M1 | Fluo-4 calcium fluorescence; active compounds read high | B-score at 10 µM | 64,000 compounds, 3% hits;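 active = fluorescence rise, raw or as B-score row- and column-corrected plate score, outside the 99.7% band of its plate's samples, either direction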
FXIIa inh mix – human factor XIIa inhibitors, primary screen, biochemical, pooled compound mixtures, fluorogenic substrate; Coagulation factor XII (Homo sapiens), P00748; purified FXIIa; inhibition, % at 5 µM; 62,000 compounds, 0.2% hits; AID 684, 2007
M1 antag – antagonists of rat M1 muscarinic receptor; CHO-M1 cells, Fluo-4 calcium, ACh EC80 antagonist mode; active compounds read low; B-score at 10 µM; 64,000 compounds, 3.4% hits; AID 628, 2007;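 active = calcium fluorescence response, raw or row-and-column corrected B-score, differing from the plate sample mean either way at a set confidence level, mostly lower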
M1 ag confirm – rat M1 muscarinic receptor agonists, confirmation, CHO-M1 cells, Fluo-4 calcium, duplicate retest; shares compounds with M1 agonist; Fluo-4 calcium fluorescence, agonist mode; actives lie on both sides; fluorescence change (max-min) at 10 µM; 1,700 compounds, 19% hits; AID 1488, 2009;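 active = fluorescence change differs from the solvent-only DMSO control mean at a set confidence level in both duplicate runs; inconclusive = differs from solvent-only control mean in just one of two runs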;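 note: an EC20 dose of acetylcholine follows compound addition during the same imaging run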
M4 ag counter – agonist activity at rat M4 receptor, confirmation, counter-screen for M1 allosteric modulator project, cell-based, agonist mode; shares compounds with M1 agonist; CHO M4/Gqi5 cells, Fluo-4 calcium fluorescence; actives lie on both sides; fluorescence change (max-min) at 10 µM; 1,700 compounds, 9% hits; AID 1741, 2009;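 active = fluorescence change differing from the plate's solvent-only control wells at 99.7% confidence in both duplicates, whether higher or lower; inconclusive = differs from solvent controls in only one of two duplicates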
Each line names hits and unclear results; the compound was inactive in the other large screens (follow-up assays come after a bar, where shown). Cut-off read from the data, not from the text of the source, unless noted: active = inhibition above about 20% (passing the limit was not always enough); inactive = the rest.

O=C(Nc1ccc2c(c1)OCO2)N1CCN(c2ccccc2Cl)CC1	none (no result: FXIa inh mix, D1 allo mod, M1 agonist, FXIIa inh mix, M1 antag)
CCC(C(=O)NC1CCCC1)n1c(SCc2cccc(C)c2)nc2ccncc21 (stereo not given)	none (no result: FXIa inh mix, D1 allo mod, M1 agonist, FXIIa inh mix, M1 antag)
O=C(COc1ccc(S(=O)(=O)N2CCCC2)cc1)NCc1ccco1	none
Cc1ccc(-c2noc(CCC(=O)NCCCN3CCN(c4cccc(Cl)c4)CC3)n2)cc1	D1 allo mod -3.9, M1 agonist 4.4, M1 antag -3.7 | M1 ag confirm inconclusive | M4 ag counter inactive
N#Cc1ccc(NC(=O)Nc2ccc(Cl)cc2)cc1	M1 agonist 3.1 | M1 ag confirm inactive | M4 ag counter inactive
Cc1c(Cc2ccccc2)sc(N)c1C(N)=O	M1 agonist 8.8 | M1 ag confirm inactive | M4 ag counter inactive
Cc1nnc(C)n1/N=C/c1cc(Br)cc(Br)c1O	M1 agonist 27.1 (no result: D1 allo mod) | M1 ag confirm 143 | M4 ag counter inconclusive
CCc1nc(SCC(=O)N2CCC(C)CC2)c2c(=O)n(C)c(=O)n(C)c2n1	M1 agonist 3.41, M1 antag -3.47 | M1 ag confirm inconclusive | M4 ag counter inactive
CC(C)NC(=O)c1cnc(N2CCN(c3ccccn3)CC2)c2ccccc12	M1 agonist 5.8 | M1 ag confirm inactive | M4 ag counter inactive
CCOc1cc(-c2nc3ccccn3c2NCC2CCCO2)ccc1O (stereo not given)	D1 allo mod -4.1, M1 agonist 10, M1 antag -1.8 | M1 ag confirm inactive | M4 ag counter inactive
COc1cc2nc(NCC3CCCO3)n3nc(-c4cccnc4)nc3c2cc1OC (stereo not given)	M1 agonist 2.9, M1 antag -3.9 | M1 ag confirm inconclusive | M4 ag counter inactive
O=C(CN1c2cccc3cccc(c23)S1(=O)=O)NCc1ccc2c(c1)OCO2	D1 allo mod 5.3, M1 agonist 21, M1 antag -4 | M1 ag confirm inactive | M4 ag counter inactive
CC1=C(C#N)C(=O)N(C)C(C)(C)C1	M1 agonist 19 | M1 ag confirm inactive | M4 ag counter inactive
Cc1c(C(=O)NCCC2=CCCCC2)oc2ccc(S(=O)(=O)N3CCOCC3)cc12	M1 agonist 15, M1 antag -2.9 (no result: D1 allo mod) | M1 ag confirm inconclusive | M4 ag counter inactive
Cc1cccc(NC(=O)c2oc3ccc(S(=O)(=O)N4CCOCC4)cc3c2C)c1C	M1 agonist 9.5 | M1 ag confirm inconclusive | M4 ag counter inactive
CC(=O)[C@H]1[C@@H]2C(=O)N(c3cccc(Cl)c3)C(=O)[C@@H]2[C@H]2c3ccccc3C=CN21	M1 agonist 6.4 (no result: FXIa inh mix, D1 allo mod, FXIIa inh mix) | M1 ag confirm 98 | M4 ag counter inconclusive
COc1ccc(OCCOC(=O)c2cccc(-n3cnnn3)c2)cc1	none (no result: D1 allo mod)
CS(=O)(=O)N(CC(=O)Nc1ccc(C(N)=O)cc1)C1CCCCC1	none (no result: FXIa inh mix, D1 allo mod, M1 agonist, FXIIa inh mix, M1 antag)
O=C(NCc1ccc2c(c1)OCO2)C1CCN(c2ccc(S(=O)(=O)N3CCCC3)cc2)CC1	M1 agonist 2.6 (no result: D1 allo mod) | M1 ag confirm inactive | M4 ag counter inactive
COc1ccc(CCn2c(-c3ccco3)nc3nc4ccccc4nc32)cc1	M1 agonist 3.5 | M1 ag confirm inactive | M4 ag counter inactive
Cc1cccc(C(=O)Nc2cc(C)ccc2NC(=O)COc2ccccc2)c1	none (no result: FXIa inh mix, D1 allo mod, M1 agonist, FXIIa inh mix, M1 antag)
O=C(CSCC(=O)N1CCN(c2ccccc2)CC1)Nc1nc(-c2ccc(Cl)s2)cs1	none (no result: FXIa inh mix, D1 allo mod, M1 agonist, FXIIa inh mix, M1 antag)
CCN1CCN(c2ncnc3c2cnn3-c2ccccc2)CC1	none
Cc1cc(C(=O)COC(=O)Cn2c(C(F)(F)F)nc3ccccc32)c(C)n1Cc1ccco1	none
CCOc1ccc(NC(=O)N2CCC(c3ccc(C)cc3)C2)cc1 (stereo not given)	none (no result: FXIa inh mix, D1 allo mod, M1 agonist, FXIIa inh mix, M1 antag)
COCc1[nH][nH]c(=O)c1C=Nc1ccc(Oc2ccccc2)cc1	none (no result: FXIa inh mix, D1 allo mod, M1 agonist, FXIIa inh mix, M1 antag)
O=C(NCc1ccc2c(c1)OCO2)c1cc2ccccc2oc1=O	none (no result: FXIa inh mix, D1 allo mod, M1 agonist, FXIIa inh mix, M1 antag)
CCc1nc(SCC(N)=O)c2c(=O)n(C)c(=O)n(C)c2n1	none
O=C(Cn1ncc2c(=O)oc3ccccc3c21)Nc1nc2ccccc2s1	none
COCCn1c(C)cc(C(=O)COc2nc3ccccc3nc2C)c1C	M1 agonist 5.2 | M1 ag confirm inactive | M4 ag counter inactive
O=C(O)C1=C[C@H](c2ccc(C(F)(F)F)cc2)C[C@H](OCCCCO)O1	none (no result: FXIa inh mix, D1 allo mod, M1 agonist, FXIIa inh mix, M1 antag)
Cc1nnc(NC(=O)C2COc3ccccc3O2)s1 (stereo not given)	none
Cc1c(OC(=O)CNC(=O)OC(C)(C)C)ccc2c3c(c(=O)oc12)CCC3	M1 agonist 2.4 | M1 ag confirm inactive | M4 ag counter inactive
CC1(C)CC(=O)C2=C(C1)OC(N)=C(C#N)C21CCN(Cc2ccccc2)CC1	M1 agonist 6.9 | M1 ag confirm inactive | M4 ag counter inactive
CC(C)c1nc(SCC(=O)N2CCN(c3ccccc3)CC2)c2c(=O)n(C)c(=O)n(C)c2n1	D1 allo mod -3.86, M1 agonist 5.66, M1 antag -3.64 | M1 ag confirm inconclusive | M4 ag counter inactive
Cc1ccc(C2N(c3ccc(Cl)c(Cl)c3)C(=O)C3CCCN32)o1 (stereo not given)	M1 agonist 6.7 | M1 ag confirm inconclusive | M4 ag counter inactive
CC(=O)NCCc1ccc(S(=O)(=O)N2CCOCC2)cc1	M1 agonist 2.2 | M1 ag confirm inactive | M4 ag counter inactive
O=C(c1cccnc1)N1CCN(S(=O)(=O)c2ccc(S(=O)(=O)N3CCCC3)cc2)CC1	none (no result: D1 allo mod)
CC(=O)N1C(=O)C2(C(C#N)=C(N)Oc3cc(C)oc(=O)c32)c2ccccc21 (stereo not given)	none
Nc1nc(CSc2n[nH]c(-c3ccccc3)n2)nc(Nc2ccccc2)n1	M1 agonist 2.2 | M1 ag confirm -42 | M4 ag counter inactive
COc1ccc2c(c1)[nH]c1c(=O)n(CCCN3CCOCC3)cnc12	none (no result: FXIa inh mix, D1 allo mod, M1 agonist, FXIIa inh mix, M1 antag)
O=C(Nc1ccc(Br)cc1F)C1CCCO1 (stereo not given)	none (no result: FXIa inh mix, D1 allo mod, M1 agonist, FXIIa inh mix, M1 antag)
O=C(CSCC(=O)N1CCCCC1)Nc1nc(-c2cccs2)cs1	M1 agonist 5.7 | M1 ag confirm inactive | M4 ag counter inactive
COc1cccc(-c2noc(C3CCCN(C(=O)Cc4ccccc4)C3)n2)c1 (stereo not given)	none
CC(C)C(NC(=O)c1ccccc1NC(=O)c1ccco1)C(=O)O (stereo not given)	none
CCOc1cccc(C(=O)Nc2ccc(N3CCN(S(C)(=O)=O)CC3)cc2)c1	none
CCOC(=O)C(C(=O)N1CCOCC1)C1CCCCC1 (stereo not given)	none

High-throughput results deposited in PubChem by several laboratories.
